Article PMC11006913

molecular target: PROP1 (Homo sapiens, UniProt O75360 56-141); assay: PBM; 200 nM protein, PBS; settings: dsDNA, one strand shown
Sequence (O75360 56-141): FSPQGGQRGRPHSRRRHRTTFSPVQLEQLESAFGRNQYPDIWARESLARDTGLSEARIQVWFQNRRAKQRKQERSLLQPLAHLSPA

Row | Sequence | binding signal
1 | AATGGGGC | 8.17 upbm affinity estimate (log intensity, higher = more binding, comparable within an allelic series)
2 | GCATCTCC | 6.85 upbm affinity estimate (log intensity, higher = more binding, comparable within an allelic series)
3 | GACAGGGC | 6.65 upbm affinity estimate (log intensity, higher = more binding, comparable within an allelic series)
4 | AATTCAAC | 8.25 upbm affinity estimate (log intensity, higher = more binding, comparable within an allelic series)
5 | AGGCTCCG | 6.78 upbm affinity estimate (log intensity, higher = more binding, comparable within an allelic series)
6 | AACTATAT | 8.71 upbm affinity estimate (log intensity, higher = more binding, comparable within an allelic series)
7 | ATGACCAA | 8.15 upbm affinity estimate (log intensity, higher = more binding, comparable within an allelic series)
8 | AGGCCAGG | 6.77 upbm affinity estimate (log intensity, higher = more binding, comparable within an allelic series)
9 | AACTAAAT | 9.34 upbm affinity estimate (log intensity, higher = more binding, comparable within an allelic series)
10 | GCTAGACC | 6.61 upbm affinity estimate (log intensity, higher = more binding, comparable within an allelic series)
11 | AAGTTAAG | 7.89 upbm affinity estimate (log intensity, higher = more binding, comparable within an allelic series)
12 | ATGCCAGC | 6.71 upbm affinity estimate (log intensity, higher = more binding, comparable within an allelic series)
13 | AGTAAATA | 8.94 upbm affinity estimate (log intensity, higher = more binding, comparable within an allelic series)
14 | AATATGAA | 8.47 upbm affinity estimate (log intensity, higher = more binding, comparable within an allelic series)
15 | CCGAGTTA | 8.19 upbm affinity estimate (log intensity, higher = more binding, comparable within an allelic series)
16 | GCGGCCGA | 6.81 upbm affinity estimate (log intensity, higher = more binding, comparable within an allelic series)
17 | CCGGGCTA | 6.87 upbm affinity estimate (log intensity, higher = more binding, comparable within an allelic series)
18 | GCAAATAA | 9 upbm affinity estimate (log intensity, higher = more binding, comparable within an allelic series)

Row | Sequence | binding signal
19 | CACGACGA | 6.69 upbm affinity estimate (log intensity, higher = more binding, comparable within an allelic series)
20 | ACCGAGAG | 6.71 upbm affinity estimate (log intensity, higher = more binding, comparable within an allelic series)
21 | CTTGGGTC | 6.81 upbm affinity estimate (log intensity, higher = more binding, comparable within an allelic series)
22 | AGGACACC | 6.84 upbm affinity estimate (log intensity, higher = more binding, comparable within an allelic series)
23 | ATTACTAA | 9.85 upbm affinity estimate (log intensity, higher = more binding, comparable within an allelic series)
24 | CCCGCGCA | 6.78 upbm affinity estimate (log intensity, higher = more binding, comparable within an allelic series)
25 | AAATCATG | 8.42 upbm affinity estimate (log intensity, higher = more binding, comparable within an allelic series)
26 | GGGTCGGA | 6.69 upbm affinity estimate (log intensity, higher = more binding, comparable within an allelic series)
27 | TACCCTAA | 8.09 upbm affinity estimate (log intensity, higher = more binding, comparable within an allelic series)
28 | GGTGCACC | 6.54 upbm affinity estimate (log intensity, higher = more binding, comparable within an allelic series)
29 | CGCGAACC | 6.6 upbm affinity estimate (log intensity, higher = more binding, comparable within an allelic series)
30 | ATCACTAA | 8.89 upbm affinity estimate (log intensity, higher = more binding, comparable within an allelic series)
31 | CCTGTTAC | 7.8 upbm affinity estimate (log intensity, higher = more binding, comparable within an allelic series)
32 | GCCATGGC | 6.94 upbm affinity estimate (log intensity, higher = more binding, comparable within an allelic series)
33 | ATTATGGG | 9.26 upbm affinity estimate (log intensity, higher = more binding, comparable within an allelic series)
34 | AATCACAT | 9.48 upbm affinity estimate (log intensity, higher = more binding, comparable within an allelic series)
35 | CCGACCGG | 6.54 upbm affinity estimate (log intensity, higher = more binding, comparable within an allelic series)
36 | AATCACCT | 8.74 upbm affinity estimate (log intensity, higher = more binding, comparable within an allelic series)

molecular target: PROP1 (Homo sapiens, UniProt O75360 56-141, R99H); assay: PBM; 200 nM protein, PBS; settings: dsDNA, one strand shown
Sequence (O75360 56-141 R99H): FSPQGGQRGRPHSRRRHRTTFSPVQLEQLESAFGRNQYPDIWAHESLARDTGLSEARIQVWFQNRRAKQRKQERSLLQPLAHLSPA

Row | Sequence | binding signal
37 | GCATCTCC | 6.93 upbm affinity estimate (log intensity, higher = more binding, comparable within an allelic series)
38 | GACAGGGC | 6.63 upbm affinity estimate (log intensity, higher = more binding, comparable within an allelic series)
39 | AATTCAAC | 7.78 upbm affinity estimate (log intensity, higher = more binding, comparable within an allelic series)
40 | AGGCTCCG | 6.73 upbm affinity estimate (log intensity, higher = more binding, comparable within an allelic series)
41 | AGGCCAGG | 6.97 upbm affinity estimate (log intensity, higher = more binding, comparable within an allelic series)
42 | AACTAAAT | 8.6 upbm affinity estimate (log intensity, higher = more binding, comparable within an allelic series)
43 | GCTAGACC | 6.75 upbm affinity estimate (log intensity, higher = more binding, comparable within an allelic series)
44 | ATGCCAGC | 6.77 upbm affinity estimate (log intensity, higher = more binding, comparable within an allelic series)
45 | AGTAAATA | 8.48 upbm affinity estimate (log intensity, higher = more binding, comparable within an allelic series)
46 | AATATGAA | 8.01 upbm affinity estimate (log intensity, higher = more binding, comparable within an allelic series)
47 | GCGGCCGA | 6.82 upbm affinity estimate (log intensity, higher = more binding, comparable within an allelic series)
48 | CCGGGCTA | 6.89 upbm affinity estimate (log intensity, higher = more binding, comparable within an allelic series)
49 | GCAAATAA | 8.48 upbm affinity estimate (log intensity, higher = more binding, comparable within an allelic series)
50 | CACGACGA | 6.8 upbm affinity estimate (log intensity, higher = more binding, comparable within an allelic series)
51 | ACCGAGAG | 6.74 upbm affinity estimate (log intensity, higher = more binding, comparable within an allelic series)
52 | CTTGGGTC | 6.75 upbm affinity estimate (log intensity, higher = more binding, comparable within an allelic series)
53 | AGGACACC | 6.77 upbm affinity estimate (log intensity, higher = more binding, comparable within an allelic series)
54 | ATTACTAA | 9.4 upbm affinity estimate (log intensity, higher = more binding, comparable within an allelic series)
55 | CCCGCGCA | 6.9 upbm affinity estimate (log intensity, higher = more binding, comparable within an allelic series)
56 | GGGTCGGA | 6.78 upbm affinity estimate (log intensity, higher = more binding, comparable within an allelic series)
57 | GGTGCACC | 6.58 upbm affinity estimate (log intensity, higher = more binding, comparable within an allelic series)
58 | CGCGAACC | 6.67 upbm affinity estimate (log intensity, higher = more binding, comparable within an allelic series)
59 | ATCACTAA | 8.2 upbm affinity estimate (log intensity, higher = more binding, comparable within an allelic series)
60 | GCCATGGC | 6.8 upbm affinity estimate (log intensity, higher = more binding, comparable within an allelic series)
61 | ATTATGGG | 8.87 upbm affinity estimate (log intensity, higher = more binding, comparable within an allelic series)
62 | CCGACCGG | 6.6 upbm affinity estimate (log intensity, higher = more binding, comparable within an allelic series)

molecular target: PROP1 (Homo sapiens, UniProt O75360 56-141, F88S); assay: PBM; 200 nM protein, PBS; settings: dsDNA, one strand shown
Sequence (O75360 56-141 F88S): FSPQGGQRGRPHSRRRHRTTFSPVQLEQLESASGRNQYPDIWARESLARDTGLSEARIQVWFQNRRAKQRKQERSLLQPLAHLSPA

Row | Sequence | binding signal
63 | AATGGGGC | 7.05 upbm affinity estimate (log intensity, higher = more binding, comparable within an allelic series)
64 | GCATCTCC | 6.57 upbm affinity estimate (log intensity, higher = more binding, comparable within an allelic series)
65 | GACAGGGC | 6.47 upbm affinity estimate (log intensity, higher = more binding, comparable within an allelic series)
66 | AATTCAAC | 7.25 upbm affinity estimate (log intensity, higher = more binding, comparable within an allelic series)
67 | AGGCTCCG | 6.8 upbm affinity estimate (log intensity, higher = more binding, comparable within an allelic series)
68 | AACTATAT | 7.61 upbm affinity estimate (log intensity, higher = more binding, comparable within an allelic series)
69 | ATGACCAA | 7.17 upbm affinity estimate (log intensity, higher = more binding, comparable within an allelic series)
70 | AGGCCAGG | 6.49 upbm affinity estimate (log intensity, higher = more binding, comparable within an allelic series)
71 | AACTAAAT | 7.5 upbm affinity estimate (log intensity, higher = more binding, comparable within an allelic series)
72 | GCTAGACC | 6.62 upbm affinity estimate (log intensity, higher = more binding, comparable within an allelic series)
73 | AAGTTAAG | 7.07 upbm affinity estimate (log intensity, higher = more binding, comparable within an allelic series)
74 | ATGCCAGC | 6.73 upbm affinity estimate (log intensity, higher = more binding, comparable within an allelic series)
75 | AGTAAATA | 7.6 upbm affinity estimate (log intensity, higher = more binding, comparable within an allelic series)
76 | AATATGAA | 7.42 upbm affinity estimate (log intensity, higher = more binding, comparable within an allelic series)
77 | CCGAGTTA | 7.14 upbm affinity estimate (log intensity, higher = more binding, comparable within an allelic series)
78 | GCGGCCGA | 6.76 upbm affinity estimate (log intensity, higher = more binding, comparable within an allelic series)
79 | CCGGGCTA | 6.52 upbm affinity estimate (log intensity, higher = more binding, comparable within an allelic series)
80 | GCAAATAA | 7.34 upbm affinity estimate (log intensity, higher = more binding, comparable within an allelic series)

Row | Sequence | binding signal
81 | CACGACGA | 6.95 upbm affinity estimate (log intensity, higher = more binding, comparable within an allelic series)
82 | ACCGAGAG | 6.73 upbm affinity estimate (log intensity, higher = more binding, comparable within an allelic series)
83 | CTTGGGTC | 6.83 upbm affinity estimate (log intensity, higher = more binding, comparable within an allelic series)
84 | AGGACACC | 6.75 upbm affinity estimate (log intensity, higher = more binding, comparable within an allelic series)
85 | ATTACTAA | 7.62 upbm affinity estimate (log intensity, higher = more binding, comparable within an allelic series)
86 | CCCGCGCA | 6.76 upbm affinity estimate (log intensity, higher = more binding, comparable within an allelic series)
87 | AAATCATG | 7.26 upbm affinity estimate (log intensity, higher = more binding, comparable within an allelic series)
88 | GGGTCGGA | 6.58 upbm affinity estimate (log intensity, higher = more binding, comparable within an allelic series)
89 | TACCCTAA | 7.04 upbm affinity estimate (log intensity, higher = more binding, comparable within an allelic series)
90 | GGTGCACC | 6.7 upbm affinity estimate (log intensity, higher = more binding, comparable within an allelic series)
91 | CGCGAACC | 6.71 upbm affinity estimate (log intensity, higher = more binding, comparable within an allelic series)
92 | ATCACTAA | 7.19 upbm affinity estimate (log intensity, higher = more binding, comparable within an allelic series)
93 | CCTGTTAC | 7.11 upbm affinity estimate (log intensity, higher = more binding, comparable within an allelic series)
94 | GCCATGGC | 6.74 upbm affinity estimate (log intensity, higher = more binding, comparable within an allelic series)
95 | ATTATGGG | 7.21 upbm affinity estimate (log intensity, higher = more binding, comparable within an allelic series)
96 | AATCACAT | 7.46 upbm affinity estimate (log intensity, higher = more binding, comparable within an allelic series)
97 | CCGACCGG | 6.35 upbm affinity estimate (log intensity, higher = more binding, comparable within an allelic series)
98 | AATCACCT | 7.3 upbm affinity estimate (log intensity, higher = more binding, comparable within an allelic series)
